Source: PubChem BioAssay (NCI)
The panel holds about 83,000 compounds, 20% with a hit somewhere; the sample as a whole holds those more often.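 Percent growth is the endpoint: 0 to 100 indicates growth inhibition (40 means 60% inhibition), 0 means no net growth, and negative values indicate cell death.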 Active and inactive are the calls of the source. The calls were made as follows: active = growth percent below 10; inactive = the rest.

Legend:
Assay in all cases: NCI-60 one-dose screen, 48 h (100 = growth as untreated, 0 = no growth, -100 = all killed)
Settings in all cases: 10 µM unless noted
DU-145 prostate = tested on: DU-145 prostate
K-562 leukemia = tested on: K-562 leukemia
MALME-3M melanoma = tested on: MALME-3M melanoma
MDA-MB-231 breast = tested on: MDA-MB-231 breast
RXF 393 renal = tested on: RXF 393 renal
SF-268 CNS = tested on: SF-268 CNS
SF-295 CNS = tested on: SF-295 CNS
SF-539 CNS = tested on: SF-539 CNS
UACC-257 melanoma = tested on: UACC-257 melanoma
M14 melanoma = tested on: M14 melanoma

Measured: growth

Cc1cc(-c2ccccc2)nc2ccccc12
inactive: DU-145 prostate 112% | K-562 leukemia 91.8% | MALME-3M melanoma 99.4% | MDA-MB-231 breast 94.3% | RXF 393 renal 94.6% | SF-268 CNS 94.7% | SF-295 CNS 97.6% | SF-539 CNS 98.2% | UACC-257 melanoma 99.9% | M14 melanoma 96.6%

Cn1c2ccccc2c2ssc(=S)c21
inactive: DU-145 prostate 116% | K-562 leukemia 82.9% | MALME-3M melanoma 81.9% | MDA-MB-231 breast 99.9% | RXF 393 renal 108% | SF-268 CNS 103% | SF-295 CNS 97.3% | SF-539 CNS 97.5% | UACC-257 melanoma 98.8% | M14 melanoma 89.3%

O=C(Nc1cccc([N+](=O)[O-])c1)Nc1cccc([N+](=O)[O-])c1
inactive: DU-145 prostate 42.2% | K-562 leukemia 15.3% | MALME-3M melanoma 66.9% | MDA-MB-231 breast 88.1% | RXF 393 renal 99.4% | SF-268 CNS 82.6% | SF-295 CNS 34.6% | SF-539 CNS 74.9% | UACC-257 melanoma 68.1% | M14 melanoma 44.6%

COC(=O)/C=C/C(=O)c1cc(C)cc(C)c1O
inactive: DU-145 prostate 103% | K-562 leukemia 103% | MALME-3M melanoma 95.7% | MDA-MB-231 breast 114% | RXF 393 renal 116% | SF-268 CNS 95.9% | SF-295 CNS 93.5% | SF-539 CNS 99.5% | UACC-257 melanoma 99.8% | M14 melanoma 102%

Nc1nccc(=S)[nH]1
inactive: DU-145 prostate 112% | K-562 leukemia 97.8% | MALME-3M melanoma 112% | MDA-MB-231 breast 112% | RXF 393 renal 92.5% | SF-268 CNS 98.6% | SF-295 CNS 103% | SF-539 CNS 107% | UACC-257 melanoma 75.7% | M14 melanoma 106%

O=C1C(Cl)=C(Nc2ccccc2)C(=O)C(Cl)=C1Nc1ccccc1
inactive: DU-145 prostate 121% | K-562 leukemia 103% | MALME-3M melanoma 119% | MDA-MB-231 breast 121% | RXF 393 renal 116% | SF-268 CNS 105% | SF-295 CNS 114% | SF-539 CNS 106% | UACC-257 melanoma 107% | M14 melanoma 113%

COc1cccc(-c2nc3sccn3c2-c2ccnc(NCCNC(=O)c3ccccc3)n2)c1
inactive: DU-145 prostate 100% | K-562 leukemia 67.5% | MALME-3M melanoma 26.7% | MDA-MB-231 breast 83.5% | RXF 393 renal 86.3% | SF-268 CNS 92.7% | SF-295 CNS 85.4% | SF-539 CNS 97.7% | UACC-257 melanoma 69.7% | M14 melanoma 40.1%

CCCCOc1nc2ccc(Cl)cc2cc1/C=C/C(=O)/C=C/c1ccc(Cl)cc1
inactive: DU-145 prostate 84.7% | K-562 leukemia 57% | MALME-3M melanoma 104% | MDA-MB-231 breast 86.5% | RXF 393 renal 41.6% | SF-268 CNS 81% | SF-295 CNS 79.5% | SF-539 CNS 100% | UACC-257 melanoma 84% | M14 melanoma 18%

CC(CCC(=O)O)[C@H]1CCC2C3C(=O)C[C@@H]4CC(=O)CC[C@]4(C)C3CC(=O)[C@@]21C (stereo not given in full)
inactive: DU-145 prostate 114% | K-562 leukemia 94.2% | MALME-3M melanoma 97.5% | MDA-MB-231 breast 90.7% | RXF 393 renal 110% | SF-268 CNS 110% | SF-295 CNS 92.9% | SF-539 CNS 111% | UACC-257 melanoma 112% | M14 melanoma 110%

COc1ccc(-c2nn(-c3ccc(NC(=O)c4ccc(Cl)c(C(F)(F)F)c4)cc3)cc2-c2ccncc2)cc1Cl
inactive: DU-145 prostate 45% | SF-268 CNS 14.5% | UACC-257 melanoma 51.2% | M14 melanoma 13.3%
active: K-562 leukemia 0.122% | MALME-3M melanoma 6.68% | MDA-MB-231 breast -29.6% | RXF 393 renal -76% | SF-295 CNS -30.3% | SF-539 CNS 9.99%

O=C(Nc1cccc(-n2ccc3c(NC(=O)c4ccccc4)nccc32)c1)c1cc(N2CCOCC2)cc(C(F)(F)F)c1
active: DU-145 prostate -20.2% | K-562 leukemia 4.28% | MDA-MB-231 breast -16.6% | RXF 393 renal -67.3% | SF-268 CNS 8.26% | SF-295 CNS -24.4% | SF-539 CNS -23.2% | M14 melanoma 9.34%
inactive: MALME-3M melanoma 32% | UACC-257 melanoma 32%

COc1cc(/C=C/C(=O)c2c(C)n([O-])c3cc(C)c(C)cc3[n+]2=O)cc(OC)c1OC
inactive: DU-145 prostate 50.5% | K-562 leukemia 21.7% | MALME-3M melanoma 86% | MDA-MB-231 breast 67.8% | RXF 393 renal 54.2% | SF-268 CNS 79.9% | SF-295 CNS 71.7% | SF-539 CNS 80.2% | UACC-257 melanoma 100% | M14 melanoma 48.7%

COc1cc(CN(c2ccc(Cl)cc2)C2OC(=O)c3ccccc32)cc(OC)c1OC (stereo not given)
inactive: DU-145 prostate 83.7% | K-562 leukemia 15.8% | MALME-3M melanoma 64.3% | MDA-MB-231 breast 67.1% | RXF 393 renal 82.7% | SF-268 CNS 67.8% | SF-295 CNS 71.5% | SF-539 CNS 60.2% | UACC-257 melanoma 74.7% | M14 melanoma 34.8%

[2H]c1nc(Nc2ncc(F)c(-c3cc(F)c4nc(C)n(C(C)C)c4c3)n2)c([2H])c([2H])c1CN1CCN(CC)CC1
inactive: DU-145 prostate 59% | MALME-3M melanoma 85.9% | MDA-MB-231 breast 55.5% | SF-268 CNS 54% | SF-295 CNS 59.2% | SF-539 CNS 67.2% | UACC-257 melanoma 72.3% | M14 melanoma 46.3%
active: K-562 leukemia -15.9% | RXF 393 renal -8%

CC(=O)c1ccc2c(c1)C1C=CCC1[C@H](c1cc3c(cc1Br)OCO3)N2 (stereo not given in full)
active: DU-145 prostate -17% | K-562 leukemia 4.19% | RXF 393 renal -12.4% | SF-295 CNS -36.7% | SF-539 CNS -12.1% | M14 melanoma -7.21%
inactive: MALME-3M melanoma 49.7% | MDA-MB-231 breast 16.9% | SF-268 CNS 40.6% | UACC-257 melanoma 75%

COc1ccc(C(=O)NC(=O)Nc2ccc3c(c2)NC(=O)/C3=C\c2[nH]c(C)c(C(=O)O)c2C)c(F)c1
inactive: DU-145 prostate 28.2% | K-562 leukemia 62.6% | MDA-MB-231 breast 63.5% | SF-268 CNS 65.4% | SF-295 CNS 33.1% | SF-539 CNS 47.8% | UACC-257 melanoma 47.2% | M14 melanoma 17.6%
active: MALME-3M melanoma -8% | RXF 393 renal -21%

Cc1ccc(Cn2cc(COc3ccc4c5ccnc(C)c5n(CCCc5ccccc5)c4c3)nn2)cc1
inactive: DU-145 prostate 103% | K-562 leukemia 62.3% | MALME-3M melanoma 87.9% | MDA-MB-231 breast 75.8% | RXF 393 renal 114% | SF-268 CNS 95.9% | SF-295 CNS 87.7% | SF-539 CNS 89.9% | UACC-257 melanoma 109% | M14 melanoma 86.2%

c1nc(SC2=NCCN2)c2[nH]cnc2n1
inactive: DU-145 prostate 37.3% | K-562 leukemia 14.3% | MALME-3M melanoma 47.3% | MDA-MB-231 breast 37.7% | RXF 393 renal 59.7% | SF-268 CNS 46.5% | SF-295 CNS 29.1% | SF-539 CNS 24.3% | UACC-257 melanoma 66.8% | M14 melanoma 14.7%

CCn1cc(C(=O)O)c(=O)c2cc(F)c(N3CCN(CC(=O)Nc4ccc(C(C)=O)cc4)CC3)cc21
inactive: DU-145 prostate 111% | K-562 leukemia 94.6% | MALME-3M melanoma 105% | MDA-MB-231 breast 100% | RXF 393 renal 102% | SF-268 CNS 102% | SF-295 CNS 103% | SF-539 CNS 98% | UACC-257 melanoma 93.1% | M14 melanoma 102%

O=C(N/N=C1\SCC(=O)N1c1ccccc1)c1cc(-c2cc3ccccc3o2)nn1-c1ccccc1
inactive: DU-145 prostate 109% | K-562 leukemia 90.6% | MALME-3M melanoma 94% | MDA-MB-231 breast 91.9% | RXF 393 renal 101% | SF-268 CNS 103% | SF-295 CNS 104% | SF-539 CNS 104% | UACC-257 melanoma 107% | M14 melanoma 110%

Cc1nccc2c3ccc(OCc4cn(-c5ccc(Br)cc5)nn4)cc3n(CCCc3ccccc3)c12
active: MALME-3M melanoma -61.1% | MDA-MB-231 breast -1.95% | RXF 393 renal -26.2% | SF-268 CNS -15.5% | SF-539 CNS -59.8% | UACC-257 melanoma -20% | M14 melanoma -81.7%
inactive: DU-145 prostate 48.6% | K-562 leukemia 14.9% | SF-295 CNS 98.2%

NC(=NCCCOc1ccc(F)cc1)Nc1ccc(Cl)c(Cl)c1
inactive: DU-145 prostate 80.2% | K-562 leukemia 12.6% | MALME-3M melanoma 98.1% | MDA-MB-231 breast 44% | RXF 393 renal 68.6% | SF-268 CNS 54.9% | SF-295 CNS 76.6% | SF-539 CNS 79.1% | UACC-257 melanoma 77.2% | M14 melanoma 63.6%

O=C(C[n+]1cccc(Br)c1)c1ccc2c(c1)CCCC2
inactive: DU-145 prostate 110% | K-562 leukemia 100% | MALME-3M melanoma 96.6% | MDA-MB-231 breast 99.4% | RXF 393 renal 117% | SF-268 CNS 103% | SF-295 CNS 104% | SF-539 CNS 98.6% | UACC-257 melanoma 112% | M14 melanoma 92.4%

CCCCCCCCN(CCCCCCCC)CC(O)c1cc(-c2ccccc2)nc2ccc(OC)cc12 (stereo not given)
inactive: DU-145 prostate 82.6% | K-562 leukemia 52.2% | MALME-3M melanoma 91.3% | MDA-MB-231 breast 63.7% | RXF 393 renal 90.2% | SF-268 CNS 38.3% | SF-295 CNS 93.8% | UACC-257 melanoma 83.2% | M14 melanoma 24.7%
active: SF-539 CNS 0.739%

FC(F)(F)c1cccc([Si](F)(c2cccc(C(F)(F)F)c2)c2cccc(C(F)(F)F)c2)c1
inactive: DU-145 prostate 94% | K-562 leukemia 62.2% | MALME-3M melanoma 106% | MDA-MB-231 breast 80.4% | RXF 393 renal 87.6% | SF-268 CNS 84% | SF-295 CNS 69.2% | SF-539 CNS 101% | UACC-257 melanoma 81.3% | M14 melanoma 86.1%

C=CC(=O)NC(=O)Nc1ccccc1Cl
inactive: DU-145 prostate 48.4% | K-562 leukemia 41.2% | MALME-3M melanoma 83% | MDA-MB-231 breast 72.4% | RXF 393 renal 88.7% | SF-268 CNS 96.7% | SF-295 CNS 101% | SF-539 CNS 72.3% | UACC-257 melanoma 71.9% | M14 melanoma 70%

COc1ccc(-c2nnc(NC(=O)CN3CCN(c4cc5c(cc4F)c(=O)c(C(=O)O)cn5C4CC4)CC3)s2)cc1OC
inactive: DU-145 prostate 113% | K-562 leukemia 89.9% | MALME-3M melanoma 98.9% | MDA-MB-231 breast 102% | RXF 393 renal 105% | SF-268 CNS 97.7% | SF-295 CNS 103% | SF-539 CNS 96.8% | UACC-257 melanoma 98% | M14 melanoma 97.7%
